Data as given in PubChem BioAssay AID504327 (National Center for Advancing Translational Sciences (NCATS), 2011).
Hit rate of the full screen: of about 390,000 compounds, about 820 (0.21%) were called active. Inconclusive results (about 3%) are left out. Calls follow the shape of the dose curve; as a rule, active = well fitted inhibition curve with a large enough effect; inconclusive = small, poorly fitted or top-dose-only effect, or another doubt; inactive = no such curve, though single readings can be large or run the other way. Only a selection was taken, and actives are over-represented in it overall.

These compounds were tested against Histone acetyltransferase KAT2A (Homo sapiens) (UniProt Q92830) (assay: qHTS Assay for Inhibitors of GCN5L2). Details: GCN5L2 HAT assay, ThioGlo1 CoA-SH fluorescence; series mostly up to 58.9 µM; activity change, negative = inhibition: at the top concentration.
Outline: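 Free CoA generated was detected with ThioGlo1 (50uM) fluorescence at Ex340nm/Em540nm, read immediately and after 20 min at room temperature. Enzyme, 20 nM in HEPES pH 7.5 buffer, saw compounds 15 min before adding 75uM H3(1-25) peptide and 70uM acetyl-CoA.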
% is scaled to controls: 0 for no effect and ±100 for the full control effect; potency is read from the fitted curve at half-maximal effect.

Sequence of Histone acetyltransferase KAT2A (Homo sapiens) (Q92830 whole entry, looked up): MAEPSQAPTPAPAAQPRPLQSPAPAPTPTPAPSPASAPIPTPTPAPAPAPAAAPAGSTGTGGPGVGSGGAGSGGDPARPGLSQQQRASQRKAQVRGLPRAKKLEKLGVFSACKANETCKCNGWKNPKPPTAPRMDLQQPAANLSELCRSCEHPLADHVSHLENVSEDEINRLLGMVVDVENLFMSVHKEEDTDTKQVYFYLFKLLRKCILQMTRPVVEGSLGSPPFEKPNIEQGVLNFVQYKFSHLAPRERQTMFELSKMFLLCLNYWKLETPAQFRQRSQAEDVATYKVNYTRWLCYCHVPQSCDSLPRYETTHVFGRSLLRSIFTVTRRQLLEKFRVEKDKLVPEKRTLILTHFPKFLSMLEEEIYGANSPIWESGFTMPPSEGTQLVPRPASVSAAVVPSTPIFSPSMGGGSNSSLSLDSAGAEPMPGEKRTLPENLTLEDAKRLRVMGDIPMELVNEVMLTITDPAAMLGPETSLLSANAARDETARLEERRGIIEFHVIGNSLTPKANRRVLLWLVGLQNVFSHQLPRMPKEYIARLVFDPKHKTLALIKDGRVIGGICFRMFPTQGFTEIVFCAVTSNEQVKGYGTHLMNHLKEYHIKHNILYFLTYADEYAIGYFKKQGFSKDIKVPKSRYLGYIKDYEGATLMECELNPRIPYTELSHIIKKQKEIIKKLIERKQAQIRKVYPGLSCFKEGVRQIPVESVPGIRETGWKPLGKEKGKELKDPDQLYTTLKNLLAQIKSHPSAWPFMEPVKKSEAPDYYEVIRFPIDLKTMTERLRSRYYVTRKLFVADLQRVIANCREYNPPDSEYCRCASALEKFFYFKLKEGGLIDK

Row | Structure (SMILES) | Potency | activity change, negative = inhibition
1 | O=C1C(c2[nH]c3ccccc3c2O)=Nc2ccccc21 |  | -21.1% (inactive)
2 | COc1ccc(-c2nc3cnc(OC)nc3n(Cc3ccc(F)cc3)c2=O)cc1 |  | -23.8% (inactive)
3 | CC[C@H](C)[C@H](NC(=O)[C@H](CCCNC(=N)N)NC(=O)[C@H](CCCNC(=N)N)NC(=O)[C@H](CC(C)C)NC(=O)[C@H](Cc1ccccc1)NC(=O)CNC(=O)CNC(=O)[C@@H](N)Cc1ccc(O)cc1)C(=O)N[C@@H](CCCNC(=N)N)C(=O)N1CCC[C@H]1C(=O)N[C@@H](CCCCN)C(=O)N[C@@H](CC(C)C)C(=O)N[C@@H](CCCCN)C(=O)N[C@@H](Cc1c[nH]c2ccccc12)C(=O)N[C@@H](CC(=O)O)C(=O)N[C@@H](CC(N)=O)C(=O)N[C@@H](CCC(N)=O)C(=O)O |  | 21.9% (inactive)
4 | O=C(Nc1cccc(F)c1)N1CC2(CCN(C(=O)c3cnccn3)CC2)C1 |  | -0.477% (inactive)
5 | CC(=O)NC(=O)c1ccccc1O |  | -2.65% (inactive)
6 | O=Cc1c(Nc2ccccc2Cl)nc2ccccn2c1=O | 22.4 µM (active) | 
7 | C[C@@H](O)[C@@H]1NC(=O)[C@H](CCCCN)NC(=O)[C@H](Cc2c[nH]c3ccccc23)NC(=O)[C@H](Cc2ccccc2)NC(=O)[C@H](Cc2ccccc2)NC(=O)[C@H](CC(N)=O)NC(=O)[C@H](CCCCN)NC(=O)[C@@H](NC(=O)[C@@H]2CCCN2)CSSC[C@@H](C(=O)N[C@@H](CCCCN)C(=O)O)NC(=O)[C@H](CO)NC(=O)[C@H](CO)NC(=O)[C@H](Cc2ccccc2)NC1=O |  | -18.2% (inactive)
8 | COCCn1c(=O)c(CCc2ccccc2)nc2cncnc21 |  | -6.53% (inactive)
9 | CCCCOc1ccc(Cn2c(=O)oc3ccc(C)cc32)cc1OC |  | -18.2% (inactive)
10 | COc1ccccc1CCn1c(=O)c(-c2cn(C)c3ccccc23)nc2cncnc21 |  | -1.86% (inactive)
11 | COc1ccc(C(=O)N2CCC3(CC2)CCN(c2ccccn2)CC3)cc1 |  | 7.2% (inactive)
12 | O=C(c1ccncc1)N1CCC2(CCCN(C(c3ccccc3)c3ccccc3)C2)CC1 |  | -12.2% (inactive)
13 | CCCCOC(=O)Cn1c(=O)n(CC(=O)OCCCC)c2cc(C)ccc21 | 31.6 µM (active) | 
14 | COc1ccc(CNc2ncncc2-c2ccccc2OC)c(OC)c1 |  | -13.3% (inactive)
15 | CC(=O)CC(c1ccccc1)C1C(=O)Oc2ccccc2C1=O (stereo not given) |  | -14.4% (inactive)
16 | Cc1ccc(C2C(C#N)C(C#N)N3CCCN23)cc1 (stereo not given) | 22.4 µM (active) | 
17 | Cc1nc2cnc(N3CCN(C)CC3)nc2n(C[C@H]2CCCO2)c1=O |  | -20.2% (inactive)
18 | COc1ccccc1N1CCN(C[C@@H]2CN3C(=O)N(C)c4ccccc4C3=N2)CC1 |  | -10.7% (inactive)
19 | CC(C)=CC1C(C(=O)O)C1(C)C (stereo not given) |  | -4.75% (inactive)
20 | O=C(c1ccco1)N1CCC[C@@]2(CCN(c3ccccc3)C2)C1 | inactive | 

Row | Structure (SMILES) | Potency | activity change, negative = inhibition
21 | COc1cc2c(cc1OC)CC(=O)N(CCCN(C)C[C@H]1Cc3cc(OC)c(OC)cc31)CC2 |  | -3.71% (inactive)
22 | N#Cc1ccc(CN2CCCC3(CCN(C(=O)c4ccco4)CC3)C2)cc1 |  | 5.96% (inactive)
23 | O=c1[nH]c2ccccc2n2c(-c3ccccc3)nnc12 | 22.4 µM (active) | 
24 | CC1(C)C=CC(=O)[C@]2(C)C1CC(=O)[C@]1(C)C2CC[C@@]2(C)C(c3ccoc3)OC(=O)C3OC321 (stereo not given in full) |  | 23.3% (inactive)
25 | Brc1ccc(C2=NCCC(c3ccccc3)O2)cc1 (stereo not given) |  | 16.1% [at 88.6 µM] (inactive)
26 | Cc1csc(-c2nc3ccccc3n2C)n1 |  | -8.33% (inactive)
27 | Cc1cccn2c(=O)c(C=O)c(Nc3ccc(S(N)(=O)=O)cc3)nc12 |  | -4.25% (inactive)
28 | Cc1cc(N(C)C)nc(Cl)n1 |  | -23.2% (inactive)
29 | C=C1C(=CC=C2CCC[C@@]3(C)[C@@H]2CC[C@H]3[C@H](C)CCCC(C)C)C[C@@H](O)C[C@@H]1O |  | -15.3% (inactive)
30 | Cn1cc(-c2nc3cnc(N4CCNCC4)nc3n(CCc3ccccc3)c2=O)c2ccccc21 | inactive | 
31 | COCCNC(=O)Nc1ccc2nc(-c3ccco3)c(-c3ccco3)nc2c1 | 17.8 µM (active) | 
32 | COc1cccc(-c2cc(NCCc3c[nH]c4ccc(OC)cc34)ncn2)c1 |  | -21.1% (inactive)
33 | Cc1ccc(Cl)cc1NC(=O)C(C)n1nnc2sc(-c3ccccc3)cc2c1=O (stereo not given) | 31.6 µM (active) | 
34 | O=C1OC(C(O)CO)C(O)=C1O (stereo not given) |  | -3.15% (inactive)
35 | CCNc1ncc2ncc(=O)n(Cc3cccc(OC)c3)c2n1 |  | -13.7% (inactive)
36 | O=S(O)S(=O)(=O)O |  | 0.862% (inactive)
37 | COc1ccc(N2CCN(S(=O)(=O)c3ccc4c(c3)NC(=O)C(C)C(=O)N4)CC2)cc1 (stereo not given) |  | -3.08% (inactive)
38 | COc1ccccc1CNC(=O)c1ccc(N(C)S(=O)(=O)c2ccc(C)cc2)cc1 |  | -9.17% (inactive)
39 | C[C@H]1CCC[C@@]2(C)CCCC[C@]12O |  | -21.9% (inactive)
40 | C[C@@H]1O[C@@H](OC[C@H]2O[C@@H](Oc3cc(O)c4c(c3)O[C@H](c3ccc(O)c(O)c3)CC4=O)[C@H](O)[C@@H](O)[C@@H]2O)[C@H](O)[C@H](O)[C@H]1O |  | -18.7% (inactive)
